High-throughput results as filed in PubChem BioAssay.
Most compounds without a hit are left out; they make up all but 11% or so of the library.
AMA1-RON2 inh: qHTS for Inhibitors of AMA1-RON; Towards Development of Antimalarial Drug Lead: Primary Screen; Potency, µM (titrated, usually from 58.2 µM), for the others: at the highest dose activity change, negative = inhibition, usual class: inhibitors; AlphaScreen AMA1-biotinylated RON2 peptide binding; 360,000 tested, 0.2% active; AID 720542, 2013;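 also: 0% = vehicle wells and -100% = peptide control; nearly all actives have a fitted effect of over 45% in size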
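AMA1 (3D7) with his tag at 25 nM final met compounds first, then biotinylated RON2 peptide at 25 nM; detection used donor plus acceptor beads, 10 µg/mL apiece, read by AlphaScreen after 30 min at room temperature.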
HCV inh: qHTS Assay for Inhibitors of Hepatitis C Virus (HCV); 340,000 tested, 3.4% active; Potency, µM (top dose mostly 41.8 µM), without a hit: at the top dose activity change, negative = inhibition, actives largely listed as inhibitors; Huh7.5.1 HCVcc-Cre infection, luciferase reporter, 44 h
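HCVcc-Cre virus at an moi near 0.5 was added right after compound to cells cultured 4 h from seeding (1,000 cells/well). Luciferase activity was determined 44 h later, 15 min after substrate addition at RT.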
Pf growth 96h: Primary qHTS for delayed death inhibitors of the malarial parasite plastid, 96 hour incubation; P. falciparum luciferase reporter growth, 96 h; 320,000 tested, 6.9% active; AID 504834, 2011; Potency, µM (doses to about 28.7 µM), for inactives: at the highest dose activity change, negative = inhibition, usual class: inhibitors
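Cell-based qHTS: luciferase-tagged P. falciparum in erythrocytes (2% hematocrit, 0.05% parasitemia final) incubated with compounds for 96 hours, 37 C, 5% CO2; luciferase detection reagent then added and luminescence measured.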
Pf growth 48h: Primary qHTS for delayed death inhibitors of the malarial parasite plastid, 48 hour incubation | P. falciparum luciferase growth in erythrocytes, 48 h | Potency, µM (doses to about 28.7 µM), for the others: at the top dose activity change, negative = inhibition, most hits filed as inhibitors | 310,000 tested, 5.9% active
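Luciferase-expressing P. falciparum in infected erythrocytes (2% hematocrit, 0.1% parasitemia final) in RPMI 1640/0.5% Albumax were exposed to compound for 48 hours at 37 C, 5% CO2; growth read as luminescence.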
The depositor's hits bear a star; ? = inconclusive; / = not tested or not shown; [ ] = dose if it differs, or a comment. Calls follow the shape of the dose curve; as a rule, active = well fitted curve in the direction sought with a large enough effect; inconclusive = small, poorly fitted or top-dose-only effect, or another doubt; inactive = no such curve, though single readings can be large; an effect the other way counts as inactive or inconclusive. Unless noted, % is scaled to controls: 0 for no effect and ±100 for the full control effect; potency is read from the fitted curve at half-maximal effect.

SMILES	AMA1-RON2 inh	HCV inh	Pf growth 96h	Pf growth 48h
CCOC(=O)c1cnn2c1[nH]c(=O)c1ccccc12	-7.6%	10.3%	9.28µM*	31.2%
Cn1c2ccccc2c(=O)c2ccc(NCCc3cccs3)cc21	8.3%	11.2µM*	/	/
COc1ccc(S(=O)(=O)N2CCc3cc(OC)c(OC)cc3C2)cc1	10.7%	-24.8%	-5.9%	0.828µM*
COc1ccccc1C(=O)COC(=O)C1(C)CC1(Cl)Cl (centres undefined)	18.8%	-9.2%	/	/
CC1=NN(c2ccc(C)cc2)C(=O)/C1=C\C=C\c1ccccc1	?	8.0%	?	13.1µM*
CN(Cc1ccccc1)C(=O)[C@@H]1CCCN1	0.8%	/	/	/
COc1ccc(C(=O)NNC(=S)NC(=O)c2cc(-c3ccccc3)nc3ccccc23)cc1	27.1%	?	110.1%	6.5%
CCCC(=O)N1CCN(c2ccc(NC(=O)c3sc4ccccc4c3Cl)cc2)CC1	15.5%	0.1%	4.65µM*	?
CCCN(C(=O)Cc1ccc(S(=O)(=O)N2CCOCC2)s1)c1c(N)n(Cc2ccccc2)c(=O)[nH]c1=O	23.6%	16.1%	/	/
O=C(CCc1nnc2n(Cc3ccc(F)cc3)c(=O)c3ccccc3n12)NCCN1CCOCC1	0.0%	13.2%	?	?
Cc1ccc(-n2c(SCC(=O)NCc3ccco3)nc3c(sc4ccccc43)c2=O)cc1	3.5%	?	-28.2%	?
Cc1ccc2cc(C(c3nnnn3C3CCCC3)N(Cc3ccccc3)Cc3ccco3)c(=O)[nH]c2c1 (centres undefined)	0.1%	-23.1%	?	/
COC(=O)CNC(c1ccccc1)c1cc(Br)ccc1NC(=O)OCc1ccccc1 (centres undefined)	-12.3%	?	?	?
COc1ccc(N2CCN(C(=O)C3CCCN(S(=O)(=O)c4ccc5c(c4)oc(=O)n5C)C3)CC2)cc1 (centres undefined)	2.0%	-3.3%	?	11.7µM*
O=C1CN(C(=O)c2ccccc2)C(c2ccccc2)c2cc(F)ccc2N1 (centres undefined)	-4.7%	4.3%	?	-13.3%
CSc1ccc(CN2C(=O)C(C)ON=C2c2ccccc2F)cc1 (centres undefined)	-10.9%	/	/	/
Cc1nn(C)c(C)c1CNC(=O)c1cc2n(n1)C(C(F)(F)F)CC(c1cccs1)N2 (centres undefined)	3.2%	?	7.38µM*	-6.2%
COC(=O)CN1C(=O)N/C(=C/c2ccc(C)o2)C1=O	3.3%	-2.4%	10.4µM*	-1.5%
O=c1c2ccccc2nc(SCc2nnc(-c3ccccc3Br)o2)n1Cc1ccco1	13.4%	12.6µM*	/	?
COc1cc2nc(/C=C/c3ccc(N(C)C)cc3)sc2cc1SC	17.8µM*	?	?	?
c1ccc2c(c1)Cn1nnnc1-2	9.1%	9.6%	4.15µM*	7.8%
O=C(O)c1ccccc1SC1CC(=O)N(c2cccc3ccccc23)C1=O (centres undefined)	0.0%	6.1%	59.5%	2.08µM*
CSCCC1NC2(C(=O)Nc3c(Cl)cccc32)[C@@H]2C(=O)N(C3CCCC3)C(=O)[C@H]12 (some centres undefined)	-8.9%	8.2%	10.4µM*	?
CC1CCCC(NC(=O)COC(=O)[C@@H](NC(=O)c2ccc(F)cc2)C(C)C)C1C (some centres undefined)	10.5%	1.6%	/	/
COc1ccc(-c2nc(CN3CCN(Cc4ccccc4)CC3)c(C)o2)cc1	-8.0%	-18.4%	0.2%	?
SMILES	AMA1-RON2 inh	HCV inh	Pf growth 96h	Pf growth 48h
O=C(c1ccc(-c2nnc(Nc3cccc(Cl)c3)c3ccccc23)cc1)N1C[C@H]2C[C@H](C1)c1cccc(=O)n1C2	-20.6%	-26.7%	6.57µM*	13.1µM*
Cc1sc2cc3c(c(C(=O)c4ccccc4)[n+]2c1C)-c1cccc2cccc-3c12	-29.3%	10µM*	0.329µM*	0.828µM*
O=C(NNC(=O)c1cc(-c2ccncc2)nc2ccccc12)Nc1ccc(F)cc1	89.6%	-8.3%	45.4%	?
O=S1(=O)CCN(OCc2ccc(Cl)cc2)CC1	-25.1%	7.6%	-2.6%	?
Cc1ccc(N2CC(O)CSC2=Nc2ccccc2)cc1 (centres undefined)	0.3%	/	/	/
Cc1cccc(C(=O)C2CCN(S(=O)(=O)c3cccc(C(=O)O)c3)CC2)c1	-1.7%	4.2%	15.9%	-14.8%
Cc1ccc(S(=O)(=O)N2CCN(Cc3cc4c(cc3Br)OCCO4)CC2)cc1	-9.8%	?	?	?
C/C(=N\NC(=O)C(C)Sc1ccccc1)c1ccc([N+](=O)[O-])cc1 (centres undefined)	1.4%	?	9.28µM*	-11.0%
CC(C)N(Cc1nc(-c2ccc3c(c2)OCO3)no1)Cc1nccn1C	7.0%	0.8%	13.1%	24.5%
Cc1ccccc1NCC(=O)N/N=C/c1c(C)c(C(=O)c2ccc(Cl)cc2)n2ccccc12	6.8%	?	4.65µM*	13.1µM*
O=C(CN(c1cccc([N+](=O)[O-])c1)S(=O)(=O)c1ccccc1)N1CCCCC1	-8.8%	4.6%	-24.9%	22.4%
COc1ccc(Oc2coc3cc(O)ccc3c2=O)cc1	8.1%	7.2%	?	29.7%
Cc1cc(-c2nnc(-c3ccccc3)c(-c3ccccc3)n2)c(C)o1	33.7%	?	?	13.1µM*
CCN(Cc1ccccc1)S(=O)(=O)c1ccc(S(=O)(=O)N(Cc2cccc(OC)c2)CC2CCCO2)cc1 (centres undefined)	0.7%	-8.3%	5.22µM*	/
CN(C)/C=N/c1c(C(=O)NCc2ccccc2)nnn1Cc1ccccc1	-6.8%	-11.8%	7.6%	2.62µM*
Cc1ccc(S(=O)(=O)N2CC3CCCN3c3ccc(C(F)(F)F)cc32)cc1 (centres undefined)	2.0%	?	?	10.4µM*
CCCCn1nnnc1NCc1ccc(OC)c(OC)c1OC	0.0%	15.7%	-5.6%	33.3%
O=C(CCN1CCN(Cc2ccccc2)CC1)NNC(=O)Nc1cccc([N+](=O)[O-])c1	35.8%	-10.5%	13.1µM*	9.8%
C=CC(C)(C)c1[nH]cnc1/C=C1\NC(=O)C(C(C)C)NC1=O (centres undefined)	89.6%	?	2.08µM*	?
CSc1ncccc1C(=O)N1CCN(S(=O)(=O)c2ccc3c(c2)OCCO3)CC1	8.1%	11.4%	/	/
COc1cccc(-c2cccc3c2NC(=O)C3(C)Cc2cccc(F)c2)c1 (centres undefined)	0.0%	/	/	/
Cc1ccccc1Nc1nnc(SCc2cc(=O)n3ccsc3n2)s1	-11.4%	-6.6%	16.5µM*	13.1µM*
CCOC(=O)c1ccc(N/C(=N\S(=O)(=O)c2ccc(F)cc2F)c2ccccc2)cc1	1.8%	-24.6%	6.57µM*	?
CCc1ccc(N2C(=O)c3cc(N4CCOCC4)c([N+](=O)[O-])cc3C2=O)cc1	/	1.9%	7.38µM*	4.3%
